SENP8 block-1: inhibitors of human SENP8 protease | purified SENP8, Z-RLRGG-aminoluciferin cleavage, luminescence | hit rate 1.2% among 330,000 | inhibition, % at 10 µM; in the data active = inhibition above about 50%
Target sequence (Q96LD8 whole entry, looked up): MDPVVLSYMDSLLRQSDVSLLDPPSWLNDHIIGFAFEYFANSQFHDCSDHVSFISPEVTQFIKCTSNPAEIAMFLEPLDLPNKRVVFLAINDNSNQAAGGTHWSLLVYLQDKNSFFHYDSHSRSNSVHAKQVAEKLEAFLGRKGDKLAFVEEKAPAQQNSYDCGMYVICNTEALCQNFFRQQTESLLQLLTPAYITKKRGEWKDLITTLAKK
C8 TRAIL sens: sensitizes caspase-8 expressing cells to TRAIL. inhibition (viability loss, TRAIL sensitization), % at 10 µM. AID 624354. NB7+C8 cells + TRAIL, ATPlite viability luminescence. hit rate 1% among 360,000;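 active = compounds causing at least 50% loss of cell viability in the single-dose screen, relative to plate controls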
SENP6 inh: blocks the human protease SENP6 | hit rate 1.8% among 330,000 | Recombinant SENP6 catalytic domain, aminoluciferin luminescence | Q9GZR1 | inhibition, % at 10 µM | AID 2599;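 active = inhibition above about 50% at the single tested dose, limit read from the data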
PPC-1+TRAIL kill: compounds killing PPC-1 cancer cells with TRAIL present (potentiator screen, no TRAIL-free arm) | PPC-1 cells + TRAIL, ATPLite viability luminescence | cell killing (% activity), % at 4 µM or 5 µM | hit rate 0.41% among 220,000;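 active = cell killing above 50% in the first pass at 4 µM, then a duplicate retest at 5 µM averaging 50% or more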
SENP8 block-2: inhibitors of human SENP8 protease. recombinant SENP8, Nedd8 substrate fluorescence. inhibition, % at 20 µM. hit rate 0.64% among 360,000; in the data active = inhibition mostly above about 40%, no sharp cut-off; inactive = mostly below about 27%
SENP7 inh: inhibitors of human SENP7 protease; inhibition, % at 5 µM; recombinant SENP7, Z-RLRGG-aminoluciferin luminescence, 40 min; hit rate 1.5% among 330,000; Q9BQF6;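 active = inhibition above about 50% at the single test dose, limit read from the data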
Target sequence (Q9BQF6 706-1050 limits assumed): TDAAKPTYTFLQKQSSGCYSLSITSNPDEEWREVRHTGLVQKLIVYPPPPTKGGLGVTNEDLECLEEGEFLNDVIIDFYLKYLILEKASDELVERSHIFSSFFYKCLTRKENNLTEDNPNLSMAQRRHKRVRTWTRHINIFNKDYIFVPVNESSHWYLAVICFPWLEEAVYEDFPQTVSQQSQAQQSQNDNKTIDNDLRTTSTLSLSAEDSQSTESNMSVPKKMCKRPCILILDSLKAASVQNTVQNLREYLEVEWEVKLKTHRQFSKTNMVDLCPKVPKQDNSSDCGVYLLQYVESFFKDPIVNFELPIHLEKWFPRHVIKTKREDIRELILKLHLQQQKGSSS
Numbers stand for hits; 0 = inactive; - = not tested or not shown. Most compounds without a hit are left out; they make up all but 3% or so of the library.

SMILES	SENP8 block-1	C8 TRAIL sens	SENP6 inh	PPC-1+TRAIL kill	SENP8 block-2	SENP7 inh
Cc1nnc(SCC(=O)Nc2cc(-c3cc(C)c(C)cc3C)nn2-c2ccccc2)s1	0	0	0	0	0	0
O=S(=O)(NCc1ccccn1)c1ccccn1	0	0	0	-	0	0
COc1cccc(CC(=S)N2CCOCC2)c1	-	0	-	0	0	-
O=C(N/N=C/c1ccc(-c2cccc(C(F)(F)F)c2)o1)c1cccc(F)c1	0	73	0	0	0	0
FC(F)(F)c1cccc(CC2CN(Cc3ccccc3)Cc3ccccc3N2c2cc(Cl)cc(Cl)c2)c1 (centres undefined)	-	60	-	-	0	-
Cc1nc(Cl)c(C(=O)NC(C)(C)C)c(C)c1Cl	0	0	0	0	0	0
COc1ccc(/C=C2/C(=O)N(Cc3ccccc3)N=C2C)cc1	0	0	0	0	0	0
O=C(CCl)N1c2ccccc2SCC1c1ccccc1 (centres undefined)	0	83	0	-	0	0
CC(C)C[C@H]1CNC(=S)N1C[C@H]1CCCN1C[C@H](Cc1ccccc1)N1C[C@H](Cc2ccc(O)cc2)N(CC2CCCCC2)C1=S	-	67.8	-	-	0	-
CCc1ccc(S(=O)(=O)/N=C2\C=C(Nc3cccc(C(=O)O)c3)C(=O)c3ccccc32)cc1	95	0	92	-	70	0
Cc1cc(O)c(C(=O)/C=C/c2ccc(Cl)cc2)c(=O)o1	0	69.5	0	-	0	0
CC(C)(C)OC(=O)NCc1ccc(NC(=O)c2nc[nH]c2C(=O)NCCCNC(=O)c2[nH]cnc2C(=O)Nc2ccc(CNC(=O)OC(C)(C)C)cc2)cc1	0	83.2	0	-	0	0
COc1ccccc1C(=O)Nc1nc2ccccc2[nH]1	97	96	98	-	0	101
Cc1cc2cc(CCNS(=O)(=O)c3ccc(F)cc3)c(=O)[nH]c2cc1C	0	0	0	-	0	0
CCN(C(=S)Nc1cc(S(=O)(=O)N2CCOCC2)ccc1Cl)c1cccc2ccccc12	57.9	0	77.2	0	0	0
CC(C)CC(=O)NC(c1cccs1)c1ccc2cccnc2c1O (centres undefined)	0	0	0	-	0	0
Cc1oc(-c2cccc(Cl)c2)nc1CN1CCC(C(=O)NCCCN2CC(C)CC(C)C2)CC1 (centres undefined)	0	54	0	-	0	0
O=C(Nc1ccc(N2CCCC2)c(Cl)c1)c1ccc([N+](=O)[O-])o1	-	88	-	0	0	-
Cc1cccc(CSc2nc(N)c(C#N)c(-c3cccs3)c2C#N)c1	0	0	0	0	0	0
CSc1cccc(NC(=O)Nc2ccccc2)c1	0	0	0	0	0	0
CC1=NN(c2ccccc2)C(=O)/C1=C\N(O)c1ccccc1	0	0	0	-	76	0
O=S(=O)(NC1=NCCC1)c1ccc(F)cc1F	0	0	0	0	0	0
CCOc1ncccc1C(=O)N1CCCSC1=Nc1ccc(C(C)=O)cc1	0	0	0	0	0	0
CSCCC(NC(=O)/C(=C/c1ccc(F)cc1)NC(C)=O)C(=O)O (centres undefined)	0	0	0	0	0	0
O=C(Nc1cccc([N+](=O)[O-])c1)c1cnccn1	0	0	0	0	0	0
SMILES	SENP8 block-1	C8 TRAIL sens	SENP6 inh	PPC-1+TRAIL kill	SENP8 block-2	SENP7 inh
O=C(O)c1cccc(NC(=S)NC(=O)c2ccc3ccccc3c2)c1	87	0	93	-	0	71
C=CCN1C(=O)/C(=C\C=C2\N(C)c3ccccc3C2(C)C)SC1=S	0	0	0	0	56	0
CC(C(=O)N(C)Cc1cccc(F)c1)N1CCN(S(=O)(=O)c2ccc3c(c2)OCCCO3)CC1 (centres undefined)	0	0	0	-	0	0
C=C(C)CSc1nnc2n(C)c(=O)c3c4c(sc3n12)CCC4	0	55.0	0	0	0	0
CN(C)CCC(=O)N1C/C(=C/c2ccccc2)C(=O)/C(=C\c2ccccc2)C1	-	95	-	-	0	-
Cc1cc(C)n2[nH]c(=O)c(N=Nc3cccc(C(F)(F)F)c3)c2n1	0	0	0	0	53	0
Cc1nc(-c2ccc(NC(=O)C3CC3)cc2)cs1	0	0	0	-	0	0
O=C(Nc1cccc(Cl)c1)c1nc[nH]c1C(=O)NCCCNC(=O)c1[nH]cnc1C(=O)Nc1cccc(Cl)c1	0	50.0	0	-	0	0
CCCCCCN1C[C@H](O)[C@@H](n2cc(C3CC3)nn2)C[C@@H]1c1ccc(OC)cc1	-	0	-	-	0	-
COc1ccc(/C=C/S(=O)(=O)NCc2ccccc2)cc1OC	0	0	0	0	0	0
Cc1oc(/N=C/c2ccccc2O)c(C#N)c1C	0	0	0	0	0	0
Cc1ccccc1CS(=O)(=O)c1ncc(Cl)c(C(=O)Nc2ccc(F)cc2)n1	0	92	0	-	0	0
Cc1ccc(F)c(NC(=O)/C(C#N)=C(\O)c2ccc(C(C)(C)C)cc2)c1	53	0	0	0	0	0
COC(=O)Nc1nnc(-c2ccccc2OC)s1	0	0	0	0	0	67
COc1ccc(/C=C/c2cc(-c3ccc(C)cc3)o[n+]2C)cc1	0	74	0	0	0	0
CCOC(=O)Nc1ccc(Oc2ccccc2)cc1	0	0	0	0	0	0
COc1ccc2nc3cc(Cl)ccc3c(Nc3cc(C(C)C)c(O)cc3C)c2c1	0	0	0	0	0	0
CC[C@H](C)[C@@H]1OC(=O)[C@@H](C)[C@@H](CC)NC(=O)[C@H](C)N(C)C(=O)C(C)(C)C(=O)C(C)NC(=O)[C@H](Cc2ccccc2)N(C)C(=O)[C@H](C(C)C)N(C)C(=O)CNC(=O)[C@H](CC(C)C)N(C)C(=O)CNC1=O (some centres undefined)	-	60	-	-	0	-
c1ccc2sc(SCc3ccc(-c4nnco4)cc3)nc2c1	88.6	0	96.0	0	0	88.5
Cc1c(C(=O)Oc2ccc(-c3cnc4ccccc4n3)cc2)cccc1[N+](=O)[O-]	0	0	0	0	0	0
CCOc1cc(CNc2ncn[nH]2)ccc1OCC(=O)NC(C)(C)C	0	0	0	0	0	0
Cc1ccc2nc(-c3ccc(NC(=O)COC(=O)c4ccc(=O)[nH]c4)cc3)sc2c1	0	0	0	50	0	0
Cc1ccc2nc(NC(=O)COC(=O)c3ccncc3)sc2c1	0	0	0	0	0	0
Cc1oc(-c2cccc(Cl)c2)nc1CN1CCC(C(=O)NCCCN2CCCC2=O)CC1	0	0	0	0	0	0
CSc1ccc(/C=N/NC(=O)CNc2cccc3ccccc23)cc1	0	0	73	0	0	0
O=C(O)c1cc(-c2c[nH]c3ccccc23)nc2cc3ccccc3cc12	0	52	0	0	0	0
Cc1c(C(=O)N2CCCCC2)c(S(=O)(=O)N2CCC(C)CC2)c(C)n1C	0	0	0	-	0	0
NC(CCc1ccccc1)c1csc(Nc2cnccn2)n1 (centres undefined)	-	0	-	-	0	-
